The list is not random: actives were taken first. Their share in the collection is about 11%.
hNpr1 antagonist – blocks ANP-stimulated signaling of human Npr1 receptor. HEK293 hNpr1 GloSensor cGMP, ANP-stimulated luminescence. 76,000 compounds, 1.6% hits. Potency, µM (doses to about 46.3 µM), inactives show top-dose activity change, negative = inhibition, most hits filed as inhibitors; calls by dose curve; also: % is scaled to controls: 0 for no effect and ±100 for the full control effect; nearly all actives have a fitted effect of over 60% in size
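HEK293 cells stably expressing human Npr1 and cGMP GloSensor pGS-40F, loaded 2 h with 2% GloSensor reagent, given compound 30 min at room temperature. Luminescence read before and 20 min after 0.1 nM hNppA.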
FLuc inh-1 – inhibitors of firefly (Photinus pyralis) luciferase; purified P. pyralis luciferase, luminescence, biochemical; AID 1347043; 76,000 compounds, 2.5% hits; Potency, µM (titrated, usually from 115 µM), usual class: inhibitors; P08659; also: % is scaled to controls: 0 for no effect and ±100 for the full control effect; nearly all actives have a fitted effect of over 65% in size
Target sequence (P08659 whole entry, looked up): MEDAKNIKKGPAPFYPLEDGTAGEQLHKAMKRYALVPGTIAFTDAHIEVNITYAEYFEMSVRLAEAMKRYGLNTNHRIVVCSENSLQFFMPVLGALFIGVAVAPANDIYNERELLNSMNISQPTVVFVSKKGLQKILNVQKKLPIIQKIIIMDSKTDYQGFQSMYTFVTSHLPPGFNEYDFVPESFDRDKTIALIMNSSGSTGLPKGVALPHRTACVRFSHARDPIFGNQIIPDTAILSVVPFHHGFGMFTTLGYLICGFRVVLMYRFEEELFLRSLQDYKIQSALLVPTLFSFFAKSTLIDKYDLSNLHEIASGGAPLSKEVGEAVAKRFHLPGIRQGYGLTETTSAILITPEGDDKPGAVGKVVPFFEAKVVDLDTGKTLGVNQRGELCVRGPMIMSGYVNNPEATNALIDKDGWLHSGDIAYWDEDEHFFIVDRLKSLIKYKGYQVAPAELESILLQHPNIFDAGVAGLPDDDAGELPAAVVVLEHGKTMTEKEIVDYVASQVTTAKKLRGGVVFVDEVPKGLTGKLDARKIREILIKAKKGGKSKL
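Inhibitors were tested against purified firefly luciferase in a biochemical, low-substrate format (both substrates at 10uM) and luminescence measured with a CCD imager.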
HEK293 tox – cytotoxic compounds in HEK 293 cells; HEK 293 viability, ATP luminescence (CellTiter-Glo), 48-72 h; Potency, µM (top dose mostly 115 µM), for the others: at the highest dose activity change, negative = cytotoxicity, actives largely listed as inhibitors; 94,000 compounds, 6.6% hits; also: % is scaled to controls: 0 for no effect and ±100 for the full control effect; nearly all actives have a fitted effect of over 60% in size
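HEK 293 seeded at 250 cells/well receive compound via pintool. After 48 or 72 hr at 37 degree Celsius, 5% CO2 and 95% humidity, CellTiter-Glo is dispensed and luminescence read following 10 min at room temperature.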
NIH3T3 tox – NIH 3T3 cell cytotoxicity; NIH 3T3 viability, CellTiter-Glo ATP luminescence, 48-72 h; Potency, µM (titrated, usually from 96.7 µM), inactives show at the top dose activity change, negative = cytotoxicity, most hits filed as inhibitors; 94,000 compounds, 4.3% hits; AID 1345082; also: % is scaled to controls: 0 for no effect and ±100 for the full control effect; nearly all actives have a fitted effect of over 55% in size
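Cytotoxicity was measured by CellTiter-Glo ATP luminescence after 48 or 72 h compound exposure at 37 °C. Mouse NIH 3T3 fibroblasts were seeded at 400 cells/well and dosed by 23 nL pin transfer.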
FLuc SDR no ATP – stabilizes firefly luciferase without ATP; shares compounds with FLuc inh-1; Purified FLuc-C-HiBiT, Nano-Glo HiBiT luminescence, no ATP; Potency, µM (highest dose often 32.7 µM), inactives show at the top dose activation (signal gain), most hits filed as activators; 1,300 compounds, 7.8% hits; AID 1963318; also: nearly all actives have a fitted effect of over 55% in size
FLuc SDR ATP – firefly luciferase binding stabilization, ATP added | AID 1963319 | 1,300 compounds, 8.7% hits | purified FLuc-C-HiBiT + ATP, HiBiT complementation luminescence | shares compounds with FLuc inh-1 | Potency, µM (highest dose often 32.7 µM), without a hit: top-dose activation (gain of signal), actives largely listed as activators;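 also: signal reports ligand binding via conformational change of the enzyme rather than luciferase catalysis; % of control where 0% means no effect; nearly all actives have a fitted effect of over 55% in size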
FLuc inh-2 – blocks firefly luciferase enzymatic activity. shares compounds with FLuc inh-1. purified FLuc-C-HiBiT enzyme, luciferin luminescence. Potency, µM (series often up to 32.7 µM), inactives show at the top dose activity change, negative = inhibition, actives largely listed as inhibitors. 1,300 compounds, 42% hits; also: % is scaled to controls: 0 for no effect and ±100 for the full control effect; nearly all actives have a fitted effect of over 70% in size
Starred values were filed as active, the others as inactive; i = inactive; u = inconclusive; x = no result shown; [ ] = dose if it differs, or a comment. Unless noted, calls follow the shape of the dose curve; as a rule, active = well fitted curve in the direction sought with a large enough effect; inconclusive = small, poorly fitted or top-dose-only effect, or another doubt; inactive = no such curve, though single readings can be large; an effect the other way counts as inactive or inconclusive. Potency is read from the fitted curve at half-maximal effect.

SMILES	hNpr1 antagonist	FLuc inh-1	HEK293 tox	NIH3T3 tox	FLuc SDR no ATP	FLuc SDR ATP	FLuc inh-2
O=C(NC[C@H]1O[C@H](Cc2cc(CN3CCN(c4ccccc4)CC3)on2)CC[C@@H]1O)c1ccccc1	-1%	i	-20%	-5%	x	x	x
O=C(Nc1cccc(F)c1)Nc1cccc(-c2ccc(N3CCCCC3)nn2)c1	7.9µM*	0.4µM*	u	32µM*	9.9µM*	u	0.99µM*
Cc1ccc(-c2cc3c(=O)n(CCNC(=O)c4ccc(C)s4)ccn3n2)c(C)c1	0%	4.5µM*	u	u	27%	u	7µM*
O=C(Nc1ccc(F)cc1)Nc1cccc(-c2ccc(N3CCOCC3)nn2)c1	u	0.89µM*	u	u	u	u	2µM*
Cc1ccc(-n2ncc3c(NC4CCCCC4)ncnc32)cc1Cl	x	x	x	x	33%	u	2.8µM*
CC(=O)NC1(C)CCN(Cc2ccc(-c3ccc4c(ccn4C)c3)cc2)C1 (centres undefined)	u	4.5µM*	u	u	25%[49.3 µM]	u	7.2µM*
COc1ccc(C(=O)Oc2ccc(C(c3c(C)[nH][nH]c3=O)c3c(C)[nH][nH]c3=O)cc2)cc1	x	x	x	x	9%	12%	u
Fc1ccc(-n2ncc3c(N4CCCCCC4)ncnc32)cc1	x	x	x	x	u	u	1.2µM*
COc1ccc(C(=O)Nc2ccc(-c3nc4ccccc4s3)cc2C)cc1Cl	x	x	x	x	10%	8%	-4%
COc1cccc(OCc2nc3ccccc3n2Cc2ccccc2)c1	x	x	x	x	12%	9%	-16%
COc1ccc(N2CCN(C(=O)c3ccc4c(c3)C(O)CCCCCN4C)CC2)cc1 (centres undefined)	u	i	u	u	x	x	x
Cc1cc(-c2nc3cc(F)ccc3s2)ccc1N	x	x	x	x	u	u	1.1µM*
COc1ccc(-c2nc3ccccc3s2)cc1NC(=O)c1cc(OC)c(OC)c(OC)c1	x	x	x	x	14%	10%	u
CCCN(C)c1nccnc1OC1CCN(C(=O)c2c(F)cccc2F)C1 (centres undefined)	-4%	u	u	u	x	x	x
NC(=O)C1CCN(c2ncnc3c2cnn3-c2ccccc2)CC1	x	x	x	x	15%	12%	-9%
Cc1nnc2ccc(N3CCN(C(=O)Cc4ccccn4)CC3)nn12	x	x	-17%	-27%	x	x	x
O=C(O)c1ccc(CN2C[C@H](O)C[C@H]2c2nc(-c3cccc([N+](=O)[O-])c3)no2)cc1	10%[70.6 µM]	u	i	-8%[174 µM]	x	x	x
Cc1cc(-c2cc3c(cn2)CN(Cc2ccccc2O)CCN3)ccn1	u	5.6µM*	u	u	21%[49.3 µM]	13%[49.3 µM]	u
COc1ccc(-c2ccccc2C(=O)N2CCC(NC(=O)c3ccc(C)cc3)CC2)nn1	x	x	5%	-13%	x	x	x
O=C1N(C2CCCCC2)C[C@H]2CN(Cc3ncc[nH]3)CCN12	5%[70.6 µM]	i	i	3%[174 µM]	x	x	x
COc1ccc(-c2nc3ccccc3s2)cc1NC(=O)c1ccc(C#N)cc1F	x	x	x	x	13%	9%	-1%
